Test results taken from PubChem BioAssay AID504727 (Broad Institute, 2011).
“And” between values parts separate entries of the source, which are not always exact repeats. Equal values may be shown once. The source made the active and inactive calls.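 The calls were made as follows: active = fitted half-maximal concentration AC50 at or below ten times the highest valid tested dose, with signal falling as DNA is displaced (actives reach about 34 µM in these data); inconclusive = flat fit at moderate signal loss, or poor fit quality; inactive = the rest, including signal rising instead of falling.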

Experiment: acridine orange-DNA binding displacement – biochemical, fluorescence polarization, cherry-picked samples, set 2, artefact control for KSHV LANA DNA-binding inhibitor project, dose response (AID 504727)
Details: series mostly up to 35 µM

AC50, inactive:
Cc1c(C#N)c(=O)c(-[n+]2ccccc2)c([S-])n1-c1ccc(Cl)cc1
O=C(/C=N/NC(=O)c1ccc(Cl)cc1Cl)c1ccccc1
CCCCN(C(=O)C(C)Oc1ccc(Br)cc1)c1c(N)n(CC(C)C)c(=O)[nH]c1=O (stereo not drawn)
Cc1cc(-c2nnc(SCC(=O)Nc3ccccc3)n2C)no1
Cc1ccc(NC(=O)c2ccc(Cl)c(S(=O)(=O)N3CCc4ccccc43)c2)nc1
Cc1c(Cl)cccc1NS(=O)(=O)c1ccc2c(c1)C1C=CCC1C(c1ccc(C(=O)O)cc1)N2 (stereo not drawn)
C=CCNC(=O)c1cn(CC)c2cc(N3CCN(C(=O)c4ccco4)CC3)c(F)cc2c1=O
COc1ccc(Cl)cc1C(=O)NNC(=O)c1cc2ccccc2o1
CCCc1cc(C(=O)Nc2ccc(C(=O)c3ccc(C)cc3)cc2)n(C)n1
COc1ccc(CCNC(=O)CCCNC(=O)Cn2cnc3sc(C)c(C)c3c2=O)cc1OC
CN(CC(=O)Nc1ccc(N2CCOCC2)cc1)C(=O)CSc1ccc(Br)cc1
CCOc1ccc(S(=O)(=O)N(C)c2ccc(OCC(=O)NC3=NCCS3)cc2)cc1
O=C(CN1CC[C@@]2(O)CCCC[C@H]2[C@@H]1c1ccc(F)cc1)NCc1ccco1
O=C(O)CC1(CC(=O)NCc2ccncc2)CCCCC1
CC1=C(O)C(=O)C(C2=C(O)C(=O)C(C)=C(O)C2=O)=C(O)C1=O
O=c1[nH][nH]cc1C=Nc1ccc(Cl)cc1Cl
O=S(=O)(O)c1cccc2c(N=Nc3ccc(O)c4ncccc34)cccc12
Nc1c(/C=C2/C=CC(=O)C(O)=C2)c(=O)nc2sc(CC(=O)N3CCCCC3)nn12
CCOC(=O)C1Nc2ccc(C(=O)O)cc2C2C=CCC12 (stereo not drawn)
O=C(O)c1[nH]c2ccccc2c1C(c1cc(Cl)cc([N+](=O)[O-])c1O)c1c(C(=O)O)[nH]c2ccccc12
CCCc1nc(SC)[nH]c(=O)c1C
CC(C)c1ccc(NC(=O)Cn2c(=O)oc3cccnc32)cc1
CC1=NN(c2cccc(C(=O)O)c2)C(=O)/C1=C\C=C\c1ccco1
Cc1ccc2cccc(OCC(=O)NCCC3=CCCCC3)c2n1
O=C(O)c1cccc(NC2=Nc3cccc4cccc2c34)c1
Brc1c(CSc2nncc3ccccc23)nc2ccccn12
COc1cccc2[nH]c(C(=O)NC(C)c3ccccc3)cc12 (stereo not drawn)
CCN(c1ccc(C)cc1C)S(=O)(=O)c1nnc(NC(=O)c2ccco2)s1
COC(=O)c1sc(C(F)(F)F)c(-c2ccccc2)c1S(=O)(=O)N1CCOCC1

AC50, active:
Cc1cc2nc3c(=O)[nH]c(=O)[nH]c3nc2c([N+](=O)[O-])c1N 2.41 µM
Cc1cc[n+](-c2[nH]c(=O)sc2/C=N/N=C(\[O-])c2ccccc2)cc1C 12.9 µM
O=C(c1ccccc1)c1ccc(O)cc1O 7.3 µM
CCC1(c2ccccc2)NC(=O)N(CC(=O)Nc2ccc(OC)nc2)C1=O (stereo not drawn) 7.64 µM
Nc1ccc(-c2c3ccc(=O)cc-3oc3cc(O)ccc23)cc1C(=O)O 1.07 µM
Cc1nn(C)c(C)c1N1C(=O)c2cccc3c(N)ccc(c23)C1=O 0.768 µM
COCCCNc1c2c3c(cccc3[nH]c1=O)C(=O)c1ccccc1-2 0.63 µM
Nc1ccc2nc3c(=O)n(C4CCCCC4)c(=O)[nH]c3nc2c1 3.19 µM
C[n+]1c2cc(N)ccc2cc2ccc(N)cc21 1.66 µM and 2.31 µM
